Test results taken from PubChem BioAssay (NCATS).
Calls of active or inactive are those of the source. The call rests on the fitted dose curve; in most records, active means well fitted curve in the direction sought with a large enough effect; inconclusive means small, poorly fitted or top-dose-only effect, or effect the other way, or another doubt; inactive means no such curve, though single readings can be large or run the other way.

Assay: qHTS for inhibitors of adenylyl cyclases using a fission yeast platform: a pilot screen against the NCATS LOPAC library (AID 1347410);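 further: plate controls were DMSO vehicle for no effect and DPI positive control for full effect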
Details: S. pombe CHP2027, fbp1-GFP fluorescence, 18 h, yeast expressing mammalian AC9 and human GNAS; series mostly up to 57.5 µM; activity, positive = inhibition (GFP gain): at the top concentration
In short: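 Read-out: fbp1-GFP fluorescence by laser scanning cytometry (488 nm laser), a gain of signal when AC/cAMP-PKA signalling is inhibited. Strain CHP2027 expressing AC9, GNAS and PDE4D2; compounds at up to 57 µM; 18 h, 30C.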

SMILES | activity, positive = inhibition (GFP gain)
COc1cc(/C=C(\C#N)C(=O)c2ccc(O)c(O)c2)cc(I)c1O | 1.04% (inactive)
NC(=Nc1ccccc1)NC(=O)c1nc(Cl)c(N)nc1N | -0.0394% (inactive)
COc1cc([C@@H]2c3cc4c(cc3[C@H](O)C3COC(=O)[C@@H]32)OCO4)cc(OC)c1OC (stereo partly drawn) | 0.0719% (inactive)
CN1CC(O)C(O)C(O)C1CO (stereo not drawn) | -0.438% (inactive)
CC(=O)NNC(=O)N1Cc2ccccc2Oc2ccc(Cl)cc21 | -0.438% (inactive)
O=C(O)C1=CC(=C(c2ccc(O)c(C(=O)O)c2)c2ccc(O)c(C(=O)O)c2)C=CC1=O | -0.438% (inactive)
OCC1NCC(O)C(O)C1O (stereo not drawn) | -0.438% (inactive)
CC1C(=O)N(C)C(=O)c2nc[nH]c21 (stereo not drawn) | 0.327% (inactive)
CN(C)CCC(c1ccc(Br)cc1)c1ccccn1 (stereo not drawn) | 0.0812% (inactive)
CC(=O)SC1CC2=CC(=O)CC[C@]2(C)C2CC[C@@]3(C)C(CC[C@@]34CCC(=O)O4)C12 (stereo partly drawn) | 0.183% (inactive)
C=C1C(=O)O[C@@H]2[C@H]3O[C@]3(C)CCC=C(C)CC[C@@H]12 | -0.438% (inactive)
C[C@@]1(C2CCCC2)Cc2cc(OCC(=O)O)c(Cl)c(Cl)c2C1=O | -0.438% (inactive)
COC(=O)C1=C(C)NC(C)=C([N+](=O)[O-])C1c1ccccc1C(F)(F)F (stereo not drawn) | 0.0255% (inactive)
CC[C@@H]1Cc2cc(O)ccc2C2=C1c1ccc(O)cc1C[C@H]2CC | 0.202% (inactive)
COc1cc(/C=C(\C#N)C(=O)Nc2nnc(C(F)(F)F)s2)ccc1OCc1ccc(C(F)(F)F)cc1C(F)(F)F | -0.438% (inactive)
Nc1ncnc2c1ncn2C1CCCC1 | -0.438% (inactive)
O=S(=O)(c1cccc2c(Cl)cccc12)N1CCCNCC1 | -0.438% (inactive)
O=C1C2C=CC=CC2=NC(=S)N1CCN1CCC(=C(c2ccc(F)cc2)c2ccc(F)cc2)CC1 (stereo not drawn) | -0.438% (inactive)
